Measured values reported in ChEMBL document CHEMBL3433997, “St. Jude Leishmania screening dataset” (2016).

Assays:
Type in all cases: functional
[1] = target: Solute carrier family 2, facilitated glucose transporter member 1 (Homo sapiens) (UniProt P11166); assay: ST_JUDE_LEISH: Cytotoxicity at 2uM final concentration against transgenic Leishmania Mexicana promastigotes LmGLUT1 that are glucose transport deficient and complemented with the human glucose transporter GLUT1. Activity is measured by DNA content using SYBR green in vitro
[2] = target: Hexose transporter 1 (Plasmodium falciparum) (UniProt O97467); assay: ST_JUDE_LEISH: Cytotoxicity at 2uM final concentration against transgenic Leishmania Mexicana promastigotes LmPfHT that are glucose transport deficient and complemented with the Plasmodium falciparum hexose transporter. Activity is measured by DNA content using SYBR green in vitro
[3] = target: Glucose transporter (Leishmania mexicana) (UniProt O61059); assay: ST_JUDE_LEISH: Cytotoxicity at 2uM final concentration against transgenic Leishmania Mexicana promastigotes LmGT2 that are glucose transport deficient and complemented with the L. Mexicana glucose transporter 2. Activity is measured by DNA content using SYBR green in vitro

Solute carrier family 2, facilitated glucose transporter member 1 (Homo sapiens), sequence (P11166 whole entry): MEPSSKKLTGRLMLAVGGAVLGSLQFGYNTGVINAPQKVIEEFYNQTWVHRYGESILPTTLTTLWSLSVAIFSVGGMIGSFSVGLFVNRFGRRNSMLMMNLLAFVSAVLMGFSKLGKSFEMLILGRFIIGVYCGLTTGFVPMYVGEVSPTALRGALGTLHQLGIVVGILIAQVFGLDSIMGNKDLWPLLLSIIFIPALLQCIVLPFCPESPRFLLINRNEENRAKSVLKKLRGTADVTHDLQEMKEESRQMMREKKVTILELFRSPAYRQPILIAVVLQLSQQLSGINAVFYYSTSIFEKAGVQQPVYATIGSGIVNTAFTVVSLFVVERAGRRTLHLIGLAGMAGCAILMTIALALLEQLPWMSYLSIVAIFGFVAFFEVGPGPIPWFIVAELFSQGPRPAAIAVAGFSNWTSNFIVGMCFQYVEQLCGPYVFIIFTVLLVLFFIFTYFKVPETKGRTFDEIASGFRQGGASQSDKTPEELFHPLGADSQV

Structure (SMILES) | inhibition [1] [%] | inhibition [2] [%] | inhibition [3] [%]
c1ccc2sc(Sc3ncnc4sccc34)nc2c1 | 2.07 | -1.08 | 0.27
COc1cc(CNC[C@@H](O)[C@H](Cc2ccccc2)NC(=O)c2cc(OC(C)C)cc(N3CCCCS3(=O)=O)c2)cc(OC)c1 | 2.15 | 2.12 | 1.3
O=C(N/C(=C/c1cccc([N+](=O)[O-])c1)c1nc2ccccc2[nH]1)c1cccc(Br)c1 | 2.64 | 1.64 | -0.27
CCOc1ccccc1NC(=O)Nc1ccc2c(c1)CCN(C1CCC1)CC2 | 9.64 | 6.1 | 10.2
Cc1ccc2nc(-c3ccc(/C=C/C(=O)NC4CCN(Cc5ccccc5)CC4)cc3)[nH]c2c1C | 8.42 | 8.63 | 9.58
Oc1ccc(CCNc2nc(N/N=C/c3ccc(Cl)cc3)nc(N3CCNCC3)n2)cc1 | -0.62 | 1.75 | 0.33
O=C(Nc1ccc(-c2nc3ccccc3[nH]2)cc1)C1CCCN(C2CCC2)C1 (configuration not stated) | 19.8 | 14.7 | 8.04
O=C(NCc1ccc(Cl)c(Cl)c1)c1ccc(-c2nc3cc(F)c(F)cc3[nH]2)cc1 | 0.21 | 0.14 | -0.73
Clc1cc(Cl)cc(Nc2ccnc(Nc3cc(Cl)cc(Cl)c3)n2)c1 | 4.6 | 2.75 | 2.57
CCc1ccc(N2C(=O)C3C(Cc4ccc(OC(C)(C)C)cc4)NC4(C(=O)N(Cc5ccccc5)c5ccc(F)cc54)C3C2=O)cc1 (configuration not stated) | 0.6 | -0.02 | -1.06
Cc1cc(CNCCCCCNCc2ccc(Cl)cc2)ccc1O | 1.35 | 1.91 | 2.91
CCNc1nc(OCC(F)(F)F)nc(N(c2ccccc2)c2ccccc2)n1 | 0.4 | 1.48 | 1.04
CC(C)[C@H](NC(=O)c1ccc(O)c(-c2cccc(C(F)(F)F)c2)c1)C(=O)NCCN1CCCCC1 | -0.28 | -0.52 | 0.62
COc1ccc(CNc2ccnc(-n3cnc4cc(C)c(C)cc43)n2)cc1Cl | 4.37 | 3.69 | 2.53
CCNc1cc(C)nc(Nc2ccc(NS(=O)(=O)c3cc(OC)ccc3OC)cc2)n1 | 16.8 | 12.1 | 5.24
CNC(=O)c1cc(Nc2nnc(-c3ccc(C)c(S(=O)(=O)NC4CCCCC4)c3)c3ccccc23)ccc1OC | 4 | 3.11 | 4.93
O=S(=O)(Nc1cc2c(cc1OCCCN1CCCCC1)CCNCC2)c1ccc(-c2ccc(Cl)cc2)cc1 | 1.29 | -0.13 | -0.37

Structure (SMILES) | inhibition [1] [%] | inhibition [2] [%] | inhibition [3] [%]
CS(=O)(=O)Nc1ccc(-c2ccc3ccnc(N)c3c2)cc1 | 7.57 | 7.12 | 6.67
CCCOc1ccc(C=C(CC(=O)O)c2nc3ccccc3s2)cc1OCC | 2.27 | 2.53 | -7.54
N#Cc1cccc(Nc2cc(C(F)(F)F)nc(Nc3ccccc3)n2)c1 | 15.4 | 11.3 | 6.45
O=C(Nc1ccc(Cl)c(Cl)c1)N1CCC(CNCc2cccc([N+](=O)[O-])c2)CC1 | 3.92 | 4.18 | 5.3
Cc1cc(NC(=O)Nc2cccc(N(C)C)c2)c2ccccc2n1 | 2.29 | 2.59 | 1.12
CN(C)CCCOc1ccc(CCCCc2ccc(Cl)cc2C(=O)c2ccccc2)cc1 | 13.3 | 10.2 | 7.71
COc1ccc(Cl)cc1NC(=O)Nc1cc(C)nc2ccccc12 | 7.32 | 12.8 | 2.81
Cn1cccc1CCNCc1ccc(-c2cccc(-c3nc4cc(F)ccc4[nH]3)c2)cc1 | 3.65 | 3.24 | 3.01
O=C(Nc1ccc(C(=O)N2CCN(CCN3CCN(c4cccc(C(F)(F)F)c4)CC3)CC2)cc1)c1ccc(C(F)(F)F)cc1 | 2.54 | 2.63 | 1.69
c1ccc(CNCc2cccc(-c3ccc(-c4nc5ccccc5[nH]4)cc3)c2)cc1 | 6.45 | 4.96 | 7.51
Clc1ncnc2ncn(Cc3cccc(Br)c3)c12 | 15.3 | 10.7 | 10.8
O=C(Nc1cccc(C(F)(F)F)c1)c1cccc(S(=O)(=O)NCC2CCCN(CC3CCCCC3)C2)c1 (configuration not stated) | -0.44 | 0.12 | -2.09
Cc1cc(N2CCCC2=O)ccc1-c1ccc(C(=O)N2CCC(Oc3cccc(Cl)c3)CC2)cc1 | 0.43 | 1.95 | 3.87
CCC(=O)Nc1nnc(Cc2ccc(OC)c(OC)c2)s1 | 9.1 | 10.1 | 6.69
CCOCc1cnc(C)nc1CNC(=O)c1c(C)[nH]c2ccc(C)cc12 | 0.96 | 0.7 | 1.12
O=C(NCC1CC1)C1CCN(C(c2ccccc2)c2ccc(Cl)c(Cl)c2)CC1 (configuration not stated) | -0.49 | 1.49 | 0.06
COc1ccc(NC(=O)c2ccc(-c3nc(-c4ccc(Cl)cc4)cs3)cc2)cc1N1CCN(C)CC1 | 0.97 | 0.94 | 0.9
